Data published in PubChem BioAssay (NCI).
This is part of a sample that, as a whole, favours compounds with a hit. Of some 83,000 tested, about 20% had one in any assay.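 How to read the values: 0–100, growth inhibition (40 = 60% inhibited); 0, no net growth; -100 to 0, cell death (-40 = 40% of starting cells died; -100 = all dead).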 The source made the active and inactive calls. The calls were made as follows: active = growth percent below 10; inactive = the rest.

Assays:
Test in all cases: NCI-60 one-dose screen, 48 h (100 = growth as untreated, 0 = no growth, -100 = all killed)
NCI-H522 lung = conditions: 10 µM unless noted
COLO 205 colon = conditions: 10 µM
SNB-19 CNS = conditions: 10 µM unless noted
U251 CNS = conditions: 10 µM unless noted
SK-MEL-2 melanoma = conditions: 10 µM unless noted
EKVX NSCLC = conditions: 10 µM unless noted
SN12C renal = conditions: 10 µM unless noted
TK-10 renal = conditions: 10 µM unless noted
ACHN renal = conditions: 10 µM unless noted
SR leukemia = conditions: 10 µM
IGROV1 ovarian = conditions: 10 µM
HS 578T breast = conditions: 10 µM unless noted
T-47D breast = conditions: 10 µM unless noted
MDA-MB-435 melanoma = conditions: 10 µM unless noted
HCT-116 colon = conditions: 10 µM unless noted
SK-MEL-5 melanoma = conditions: 10 µM unless noted
CCRF-CEM leukemia = conditions: 10 µM unless noted
HOP-92 NSCLC = conditions: 10 µM unless noted

Measured: growth

CCC[CH2][Sn]([CH2]CCC)([CH2]CCC)[O]C(=O)CC
active: NCI-H522 lung -81.2% | COLO 205 colon -86.7% | SNB-19 CNS -75.6% | U251 CNS -84.6% | SK-MEL-2 melanoma -83.2% | EKVX NSCLC -43.9% | SN12C renal -80.6% | TK-10 renal -97.1% | ACHN renal -96.7% | SR leukemia 7.87% | IGROV1 ovarian -80.2% | HS 578T breast -38.4% | T-47D breast -74.4% | MDA-MB-435 melanoma -89.3% | HCT-116 colon -88.6%

C[C@]12CC[C@H](OC3OC(O)C(O)C(O)C3O)C=C1CCC1C2CC[C@]2(C)[C@@H](c3ccc(=O)oc3)CC[C@]12O (stereo partly specified)
active: NCI-H522 lung -61.4% | COLO 205 colon -85.1% | SK-MEL-5 melanoma -96.3% | SK-MEL-2 melanoma -61.3% | EKVX NSCLC -86.6% | TK-10 renal -80.6% | CCRF-CEM leukemia -33.8% | SR leukemia -42.7% | IGROV1 ovarian -12.1% | HS 578T breast 9.56% | T-47D breast -71.4% | MDA-MB-435 melanoma -88.2% | HCT-116 colon -95.3%
inactive: U251 CNS 104%

CCCCNCCc1ccccn1
inactive: NCI-H522 lung 86.9% | COLO 205 colon 117% | SK-MEL-5 melanoma 111% | SK-MEL-2 melanoma 87.3% | EKVX NSCLC 120% | SN12C renal 112% | TK-10 renal 96.8% | ACHN renal 101% | CCRF-CEM leukemia 92.4% | SR leukemia 101% | IGROV1 ovarian 116% | HS 578T breast 107% | T-47D breast 97.2% | MDA-MB-435 melanoma 109% | HCT-116 colon 102%

CN=C(NN)NN
inactive: NCI-H522 lung 107% | COLO 205 colon 129% | SNB-19 CNS 121% | U251 CNS 98.5% | SK-MEL-5 melanoma 107% | SK-MEL-2 melanoma 109% | EKVX NSCLC 97% | SN12C renal 113% | TK-10 renal 125% | ACHN renal 108% | CCRF-CEM leukemia 87.2% | SR leukemia 94.8% | IGROV1 ovarian 112% | HS 578T breast 102% | T-47D breast 106% | MDA-MB-435 melanoma 99.8% | HCT-116 colon 109%

C[C@]12CC[C@H]3[C@@H](C[C@@H]4N=C(c5ccc(O)cc5)S[C@@]45C[C@H](O)CC[C@]35C)[C@@H]1CC[C@@H]2O
inactive: NCI-H522 lung 41.2% | COLO 205 colon 77.7% | SNB-19 CNS 71% | U251 CNS 20.1% | SK-MEL-5 melanoma 72% | SK-MEL-2 melanoma 44.9% | EKVX NSCLC 63.6% | SN12C renal 96.7% | TK-10 renal 89.3% | ACHN renal 46% | IGROV1 ovarian 80.7% | T-47D breast 67.7% | MDA-MB-435 melanoma 92% | HCT-116 colon 43.8%
active: SR leukemia 5.95% | HS 578T breast 4.16%

CCC(C)(C)O
active: CCRF-CEM leukemia 6.63%
inactive: HOP-92 NSCLC 95.3% | COLO 205 colon 110% | SNB-19 CNS 104% | U251 CNS 108% | SK-MEL-5 melanoma 101% | EKVX NSCLC 98% | SN12C renal 98.8% | TK-10 renal 107% | ACHN renal 103% | SR leukemia 101% | IGROV1 ovarian 117% | HS 578T breast 105% | T-47D breast 107%
